Results on four compounds are retold here after PubChem BioAssay.

Values joined by “and” are separate entries in the source; they are usually repeats but may differ in a detail not shown here. Identical values can stand only once. Active and inactive are the calls of the source.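 The calls were made as follows, unless noted: active = compounds whose cell count with miR-34 switched on is under 0.7 times the count with it off; inactive = the rest.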

A short description of assay [1]: stimulators of nuclear beta-catenin in C2C12, primary screen, imaging, WNT3A-conditioned medium, mouse C2C12, NPC library (AID 1117326; in the data active = nuclear beta-catenin stimulation mostly above about 4.2%, no sharp cut-off; inactive = mostly below about 10%). The following applies: stronger effect = higher value.
Assay [2] can be described thus: stimulators of insulin release from INS-1E, primary screen, cell-based, 5 mM glucose, NPC library (AID 1117329;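 active = compound raises insulin release from rat beta cells at 5 mM glucose, no numeric limit stated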). The following applies: rat INS-1E insulin secretion, at 10 µM, stronger effect = higher value.
Assay [3] can be described thus: growth inhibition of GSK3B-pretreated HCT116 cells – cell-based, CellTiter-Glo, 0.2 to 20 µM (AID 1117336;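 active = compounds lowering colon cancer cell viability after pretreatment blocking the GSK3B kinase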). The conditions noted are these: HCT116 viability after GSK3B inhibitor, at 20 µM, stronger effect = higher value. For orientation: Cellular ATP, detected with luciferase, serves as a proxy for viable cell number.
A short description of assay [4]: inhibition of endothelial tube formation, primary screen, imaging, VEGF stimulated, CD31 staining, tube area, NPC library (AID 1117340;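 active = compound that reduces growth-factor-driven endothelial tube area in a mixed cell culture, no cutoff stated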). The conditions noted are these: VEGF-stimulated ADSC/ECFC co-culture, at 10 µM, stronger effect = higher value.
A short description of assay [5]: glucagon-like peptide 1 release enhancers, primary assay, NCI-H716 cell line, NPC library (AID 1117341;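 active = compound raises GLP1 secretion from the human gut endocrine cells, with no numeric limit stated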). The following applies: NCI-H716 cells, at 10 µM, stronger effect = higher value.
Assay [6] can be described thus: HCT116 colon cancer cell growth inhibition, primary screen, CellTiter-Glo luminescence, NPC library (AID 1117342;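 active = compounds that lower survival of HCT116 colon cancer cells in the luminescence readout, no numeric limit stated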). The following applies: at 20 µM (top of the series).
Assay [7] is described as follows: CellTiter-Glo luminescent readout of SW480 viability loss, NPC library primary (AID 1117343;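 active = compounds that lower viability of the colon cancer cells in the luminescence readout, with no numeric limit stated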). The following applies: CellTiter-Glo luminescence; at 20 µM (top of the series) unless noted.
Assay [8] can be described thus: decreased DLD-1 cellular survival, CellTiter-Glo luminescent readout, NPC compound collection, primary HTS (AID 1117346;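 active = compounds that lower survival of DLD-1 colon cancer cells in the luminescence readout, no cutoff given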). The conditions noted are these: DLD-1 viability, CellTiter-Glo luminescence; at 20 µM (top of the series).
The nature of assay [9]: differential killing of epithelial or mesenchymal cells, primary screen, imaging, PC-3E GFP, TEM4-18 mCherry, co-culture (AID 1345086;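 active = compounds killing one labelled cell type while sparing the other, by normalised counts and ratio limits, not self-fluorescent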;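 as to all read-outs here: cells exposed to compound for 72 h before imaging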;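 as to red/green cell ratio (normalised): normalised mesenchymal count divided by normalised epithelial count so high means epithelial killing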). The following applies: imaging cell counts, at 1 µM; for red/green cell ratio (normalised): actives lie on both sides, counts scaled to control wells, 1 = unselective.
A short description of assay [10]: sensitizers of A549 cells to miR-34 induction, primary screen, imaging, A549 dox-inducible miR-34, nuclei and caspase counts (AID 1347080). The conditions noted are these: A549 miR-34 inducible, Hoechst nuclei count, 48 h.
Assay [11] in a line: survival rescue of mitochondrial mutant cells in low glucose, primary screen, MELAS cybrids, Rieske KO mouse fibroblasts, CellTiter-Glo (AID 1508586;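 active = mean z-score across replicates of 1.96 or higher in either the MELAS or the Rieske mutant cell line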;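 also: z relative to plate mean and SD of compound and empty wells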).
Assay [12] deals with NAD(+) hydrolase SARM1 (Homo sapiens) (UniProt Q6SZW1). The assay can be described thus: SARM1 TIR NADase inhibitors, cell lysate, NAD-Glo luminescence (AID 1508614;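 active = compound whose remaining NAD level is above about 45 nM, limit read from the data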;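 also: higher remaining NAD means stronger inhibition of SARM1 NADase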). The conditions noted are these: SAM-TIR HEK293T lysate NADase, at 1 µM, stronger effect = higher value.
Chain of NAD(+) hydrolase SARM1 (Homo sapiens) (Q6SZW1 whole entry, looked up): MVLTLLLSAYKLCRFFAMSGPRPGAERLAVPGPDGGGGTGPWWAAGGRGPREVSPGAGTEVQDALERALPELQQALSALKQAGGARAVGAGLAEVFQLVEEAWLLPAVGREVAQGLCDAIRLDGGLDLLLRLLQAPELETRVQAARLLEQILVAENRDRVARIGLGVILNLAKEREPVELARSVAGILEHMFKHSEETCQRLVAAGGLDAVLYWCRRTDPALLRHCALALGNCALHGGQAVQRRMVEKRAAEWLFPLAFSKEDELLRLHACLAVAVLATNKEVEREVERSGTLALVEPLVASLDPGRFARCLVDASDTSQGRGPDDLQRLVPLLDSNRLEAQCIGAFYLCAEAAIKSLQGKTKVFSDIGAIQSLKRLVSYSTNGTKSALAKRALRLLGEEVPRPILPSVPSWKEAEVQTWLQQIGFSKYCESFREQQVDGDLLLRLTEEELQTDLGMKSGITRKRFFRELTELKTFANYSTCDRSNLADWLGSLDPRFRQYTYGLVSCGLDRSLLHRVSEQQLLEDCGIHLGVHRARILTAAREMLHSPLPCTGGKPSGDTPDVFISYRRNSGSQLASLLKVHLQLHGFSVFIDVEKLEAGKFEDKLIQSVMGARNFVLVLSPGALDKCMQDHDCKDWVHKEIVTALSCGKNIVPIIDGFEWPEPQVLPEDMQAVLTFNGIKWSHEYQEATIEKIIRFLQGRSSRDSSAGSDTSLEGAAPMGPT
Assay [13] can be described thus: hESC survival regulators, cell-based (AID 493140; call rule not given here;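 also: cells exposed to compounds for four days before counting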). The conditions noted are these: human embryonic stem cell survival screen; stronger effect = higher value.
A short description of assay [14]: liver-stage malaria parasite growth inhibition, primary screen, cell-based, HepG2, luciferase luminescence, HepG2 viability (AID 624349; in the data active = parasite load remaining mostly below about 12%, no sharp cut-off; inactive = mostly above about 10%;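 also: 100% = mean of DMSO negative control wells on the same plate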). The conditions noted are these: P. berghei liver stage in HepG2, luciferase luminescence, concentration not given here; parasite load remaining: stronger effect = lower value; viability: measured here: HepG2 viability without parasites.
Where [15] appears, read: measured here: epithelial PC-3E GFP cell survival.
[16] abbreviates: measured here: mesenchymal TEM4-18 mCherry cell survival.
[17] abbreviates: stronger effect = lower value, cell number ratio, induced over uninduced.
The mark [18] stands for this setting: measured here: relative caspase fold change +Dox/-Dox.
Where [19] appears, read: measured here: total cells with miR-34 induction, stronger effect = lower value.
The mark [20] stands for this setting: measured here: total cells without miR-34 induction.
Setting [21] is: MELAS cybrid survival, CellTiter-Glo 48 h, stronger effect = higher value.
Where [22] appears, read: Rieske KO mouse fibroblast survival, CellTiter-Glo 72 h.

On to `COc1ccc(O)cc1`, for which the nuclear beta-catenin stimulation in [1] (at 10 µM) was 1.7% (inactive); in assay [1] (stimulation, at 2 µM) it was 0.5%. For the same compound, the insulin secretion stimulation in [2] is -1.8% (inactive). In assay [3], the viability decrease was 12.9% (inactive). Besides, the tube area decrease in assay [4] is 18.7% (inactive). Also, the GLP1 secretion stimulation in assay [5] was -0.4% (inactive). Besides, the inhibition of viability in [6] is -4.9% (inactive). The viability decrease (inhibition) in assay [7] is 88.2% (active); in assay [8] it was 27.4% (inactive). Also, the red/green cell ratio (normalised) in assay [9] is 1.14 (inactive). Moreover, the normalised cell number in assay [9] (setting [15]) came out at 1.04; in assay [9] (setting [16]) it was 1.18. The fold change was 0.919 (inactive) and 0.917 (inactive) in assay [10] (setting [17]); 0.877 and 0.265 in assay [10] (setting [18]). Moreover, the cell count is 7700 and 8110 in assay [10] (setting [19]); 8370 and 8840 in assay [10] (setting [20]). For the same compound, the z-score in [11] (setting [21]) was -0.189 (inactive); in assay [11] (setting [22]), -0.254. For the same compound, the remaining NAD in assay [12] was 10 nM (inactive).
Take `CCCCNc1ccc(C(=O)OCCOCCOCCOCCOCCOCCOCCOCCOCCOC)cc1`: in assay [13], the survival was 33.2 (inactive). In assay [14], the parasite load remaining was 14% (inactive) and 88.5% (inactive). Also, the viability in [14] was 47.7% and 90.2%. The nuclear beta-catenin stimulation in [1] (at 10 µM) was -0.8% (inactive); in assay [1] (stimulation, at 2 µM), 0.5%. In assay [2], the insulin secretion stimulation was -2.3% (inactive). Further, the viability decrease in [3] was 9.3% (inactive). In addition, the tube area decrease in [4] was 4.2% (inactive). Further, the GLP1 secretion stimulation in assay [5] is -2.3% (inactive). Besides, in assay [6], the inhibition of viability is 31.5% (inactive). The viability decrease (inhibition) was 13% (active) in assay [7] and -17.6% (inactive) in assay [8]. In addition, the red/green cell ratio (normalised) in assay [9] is 1.21 (inactive). The normalised cell number in assay [9] (setting [15]) turned out to be 0.86; in assay [9] (setting [16]), 1.04. Also, the fold change was 0.937 (inactive) in assay [10] (setting [17]) and 1.37 in [10] (setting [18]). The cell count is 8120 in [10] (setting [19]) and 8660 in assay [10] (setting [20]). For the same compound, the z-score in assay [11] (setting [21]) is -0.167 (inactive); in assay [11] (setting [22]) it was 0.149. The remaining NAD in assay [12] is 10 nM (inactive).
For `CC[N+](CC)(CC(=O)Nc1c(C)cccc1C)Cc1ccccc1`, the parasite load remaining in assay [14] was 117% (inactive) and 51.1% (inactive). In assay [14], the viability is 146% and 98%. For the same compound, the nuclear beta-catenin stimulation in assay [1] (at 10 µM) was -0.3% (inactive); in assay [1] (stimulation, at 2 µM), 6.8%. Further, the insulin secretion stimulation in assay [2] is -0.4% (inactive). Besides, the viability decrease in assay [3] was -6.6% (inactive). In assay [4], the tube area decrease was -5.6% (inactive). The GLP1 secretion stimulation in assay [5] is 1.3% (inactive). The inhibition of viability in assay [6] is -21.2% (inactive). In addition, the viability decrease (inhibition) in assay [7] was 14.9% (inactive); in assay [8] it was -2.15% (inactive). The red/green cell ratio (normalised) in assay [9] is 1.59 (inactive). Also, the normalised cell number amounted to 1.01 in assay [9] (setting [15]) and 1.61 in [9] (setting [16]). The fold change is 0.914 (inactive) and 0.932 (inactive) in assay [10] (setting [17]); 0.77 and 5.58 in assay [10] (setting [18]). In addition, the cell count in [10] (setting [19]) is 8020 and 13200; in assay [10] (setting [20]), 8770 and 14200. Also, the z-score in assay [11] (setting [21]) was -0.589 (inactive); in assay [11] (setting [22]), -0.906. Moreover, the remaining NAD in assay [12] is 10 nM (inactive).
Consider `CC(C)(C)C(=O)C(Oc1ccc(Cl)cc1)n1ccnc1` (stereo not drawn), for which the parasite load remaining in [14] was 15% (inactive). The viability in [14] amounted to 70%. Also, the nuclear beta-catenin stimulation in assay [1] (at 10 µM) is 2.6% (inactive); in assay [1] (stimulation, at 2 µM), 1.9%. In addition, the insulin secretion stimulation in assay [2] was 2.5% (inactive). Besides, the viability decrease in assay [3] is 6.3% (inactive). For the same compound, the tube area decrease in assay [4] is 11.3% (inactive). Moreover, the GLP1 secretion stimulation in [5] was 7.4% (inactive). Also, the inhibition of viability in assay [6] was 34.8% (inactive). Further, the viability decrease (inhibition) in assay [7] is 27.1% (inactive); in assay [8], 44.1% (inactive). The red/green cell ratio (normalised) in assay [9] is 0.92 (inactive). For the same compound, the normalised cell number came to 0.94 in assay [9] (setting [15]) and 0.86 in assay [9] (setting [16]). The fold change in assay [10] (setting [17]) is 0.911 (inactive) and 0.872 (inactive); in assay [10] (setting [18]), 1.11 and 1.1. In addition, the cell count was 8350 and 8730 in assay [10] (setting [19]); 9170 and 10000 in assay [10] (setting [20]). In addition, the z-score in assay [11] (setting [21]) was -0.118 (inactive) and 0.2 (inactive); in assay [11] (setting [22]), -0.278 and -0.284. The remaining NAD in assay [12] is 10 nM (inactive).

For orientation: viability means a read-out of living cells in per cent, often relative to untreated cells.
